Rows were chosen to be rich in hits. Some 3.3% of all compounds tested hit in one or more screens of this group.
Cardio protect = cardioprotection against H2O2-induced cell death, primary screen, uHTS, H9c2 cells, ATPLite luminescence; H9c2 cardiomyocytes, H2O2 injury protection, 2 h; protection from H2O2 cell death, % at 20 µM; 0.63% of 360,000 active;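 active = compounds giving at least 50% protection of heart cells from peroxide-induced death in the single-dose screen, raw or plate-pattern-corrected value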
Calb FLC = C. albicans growth inhibition with fluconazole, primary screen, CaCi-2 strain, Alamar Blue fluorescence. AID 1979, 2009. C. albicans CaCi-2 (fluconazole-resistant clinical isolate) + fluconazole, 48 h. 0.57% of 300,000 active. growth inhibition, % (concentration not given with the values);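 active = growth inhibition above about 58% in most replicates, limit read from the data, passing the limit was not always enough; inconclusive = exactly half the replicates above a set limit; inactive = most replicates below a set limit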;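 note: all wells also contain fluconazole at 8 µg/ml as a sub-toxic cotreatment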
PHOSPHO1 block = PubChem AID 1565 | recombinant PHOSPHO1, absorbance phosphatase assay | inhibition, % at 13.3 µM | 1.1% of 290,000 active; in the data active = inhibition above about 60%
Cl transport mod = KCC2 cotransporter modulators, thallium flux, primary screen, cell-based, HEK293 KCC2, FluoZin-2 fluorescence, MLSMR; Solute carrier family 12 member 5 (Homo sapiens), Q9H2X9; KCC2 cells, thallium flux FluoZin-2 fluorescence; B-score of Tl+ flux slope (higher = more flux/activation; lower = inhibition) at 10 µM; 2.2% of 190,000 active; AID 1456, 2008;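 active = thallium flux slope and its plate-corrected score both differing from the plate sample mean at a set confidence after two filtering rounds, in either direction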;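 note: slope of fluorescence scaled to starting intensity during 10 to 20 s after thallium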
Target sequence (Q9H2X9 whole entry, looked up): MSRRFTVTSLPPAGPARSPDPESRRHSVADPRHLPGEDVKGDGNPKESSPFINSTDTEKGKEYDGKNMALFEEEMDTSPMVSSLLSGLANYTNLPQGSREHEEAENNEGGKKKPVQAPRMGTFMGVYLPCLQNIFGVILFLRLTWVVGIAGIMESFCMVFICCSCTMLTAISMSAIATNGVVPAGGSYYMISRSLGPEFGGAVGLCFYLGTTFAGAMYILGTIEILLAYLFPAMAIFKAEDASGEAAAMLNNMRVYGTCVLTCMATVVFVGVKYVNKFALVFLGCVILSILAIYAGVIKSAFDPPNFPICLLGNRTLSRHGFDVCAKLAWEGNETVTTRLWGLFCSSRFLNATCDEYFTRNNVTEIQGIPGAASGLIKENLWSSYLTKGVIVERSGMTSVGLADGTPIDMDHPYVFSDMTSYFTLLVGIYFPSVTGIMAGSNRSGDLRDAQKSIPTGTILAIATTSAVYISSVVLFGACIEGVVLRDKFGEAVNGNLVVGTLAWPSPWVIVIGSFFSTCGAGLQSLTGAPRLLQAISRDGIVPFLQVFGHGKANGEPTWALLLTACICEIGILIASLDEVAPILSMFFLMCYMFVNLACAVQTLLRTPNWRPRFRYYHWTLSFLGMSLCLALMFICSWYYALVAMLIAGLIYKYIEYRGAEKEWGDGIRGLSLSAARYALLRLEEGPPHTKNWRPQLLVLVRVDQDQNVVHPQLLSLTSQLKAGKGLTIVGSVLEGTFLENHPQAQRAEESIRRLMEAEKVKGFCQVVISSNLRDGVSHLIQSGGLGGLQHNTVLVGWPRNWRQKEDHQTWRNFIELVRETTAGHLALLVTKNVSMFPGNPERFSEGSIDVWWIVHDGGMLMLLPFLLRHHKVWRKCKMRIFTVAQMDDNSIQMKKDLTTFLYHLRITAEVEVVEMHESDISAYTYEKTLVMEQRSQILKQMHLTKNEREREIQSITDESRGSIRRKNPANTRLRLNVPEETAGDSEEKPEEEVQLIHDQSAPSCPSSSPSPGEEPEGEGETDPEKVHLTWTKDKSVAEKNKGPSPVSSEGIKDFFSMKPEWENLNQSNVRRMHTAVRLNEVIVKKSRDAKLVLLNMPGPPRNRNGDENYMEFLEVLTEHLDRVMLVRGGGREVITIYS
Efflux pump mplx = inhibitors of Candida efflux pumps in yeast, primary screen, S. cerevisiae, Nile Red, multiplex | 0.44% of 330,000 active | inhibition, % at 10 µM | S. cerevisiae Candida pump triplex;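 active = plate passing quality check with inhibition over a set limit, or well fluorescence over plate mean plus 4 SD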;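 note: Nile Red retained in pooled yeast measured as flow cytometry median fluorescence; higher means more Nile Red kept so more efflux inhibition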
KCC2 sec1 = KCC2 modulators in sodium-free buffer, confirmation, cell-based, HEK293 KCC2, thallium flux, secondary assay; shares compounds with Cl transport mod; FluoZin2 fluorescence; hits give high values; normalised thallium flux (F/F0 slope) at 10 µM; 15% of 3,700 active;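 active = thallium flux slope above the same plate's solvent-only control mean plus 3 SD; inconclusive = the two replicate wells disagree; inactive = no significant difference from solvent-only control wells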
KCC2 bumet counter = thallium flux persisting under bumetanide in KCC2 cells, confirmation, counter-screen for KCC2 modulator project, cell-based, HEK293 KCC2, FluoZin2, secondary assay 3 | shares compounds with Cl transport mod | HEK293-KCC2 + bumetanide/ouabain; hits give high values | normalized thallium flux at 10 µM | 49% of 3,700 active | AID 1714, 2009;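 active = thallium entry rate above the same plate's blocked-transporter control wells by more than 3 SD; inconclusive = the two repeat wells disagree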;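 note: raw slope of fluorescence over initial fluorescence between 10 and 20 s after thallium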
KCC2 sec2 = KCC2 modulators without ouabain present, confirmation, cell-based, HEK293 KCC2, thallium flux, FluoZin2, secondary assay 2 | shares compounds with Cl transport mod | thallium flux FluoZin2 fluorescence; actives lie on both sides; F/F0 rise rate, 10–20 s post-thallium | normalized thallium flux at 10 µM | 23% of 3,700 active;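 active = thallium flux slope more than 3 SD above or below the plate's solvent-only control mean, mostly below; inconclusive = the two repeat wells disagreed; inactive = no significant shift from solvent-only controls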
HEK counter1 = thallium flux modulation in parental HEK cells, confirmation, counter-screen for KCC2 modulator project, cell-based, counterscreen 1; shares compounds with Cl transport mod; HEK293 parental cells, thallium flux FluoZin2, ouabain; baseline-ratio fluorescence slope, 10–20 s after thallium; thallium flux rate (normalised fluorescence) at 10 µM; 46% of 3,700 active; AID 1716, 2009;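 active = thallium flux rate significantly above the same plate's solvent-only control wells, beyond their mean plus 3 SD; inconclusive = the two replicate wells gave conflicting results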
KCC2 ouabain = KCC2 inhibitors and activators, ouabain retest, confirmation, HEK-KCC2 cells; 48% of 3,700 active; raw Tl+ flux slope (below DMSO = inhibition, above = activation) at 10 µM; HEK293-KCC2, thallium flux FluoZin2 fluorescence; bidirectional: low = inhibitor, high = activator; shares compounds with Cl transport mod;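 active = thallium flux slope beyond 3 SD from same-plate DMSO control mean in most replicates, usually higher, sometimes lower; inconclusive = repeat tests gave conflicting results; inactive = no significant difference from controls in most replicates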;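 note: slope of initial-normalized fluorescence between seconds 10 and 20 after thallium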
HEK counter2 = native HEK Tl+ uptake effects, second counter-screen – HEK cells, counterscreen 2, counter-screen for KCC2 modulator project, confirmation. shares compounds with Cl transport mod. HEK293 parental, thallium flux FluoZin-2 fluorescence slope. thallium flux slope at 10 µM. 33% of 3,700 active. AID 1718, 2009;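 active = thallium flux slope above the same plate's solvent-control mean plus 3 SD in both duplicate wells; inconclusive = duplicate wells that disagreed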;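 note: run without ouabain in cells lacking the KCC2 cotransporter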
Large screens that a line does not name were inactive (follow-up assays come after a bar, where shown).

CN1C(C(=O)NCc2ccco2)=CC(c2ccc(F)cc2)=NS1(=O)=O	none (no result: Cl transport mod)
CCCCNc1cc(C(=O)O)cc(S(N)(=O)=O)c1Oc1ccccc1	Cl transport mod -6.42 | KCC2 sec1 inactive | KCC2 bumet counter inactive | KCC2 sec2 0.0227 | HEK counter1 inactive | KCC2 ouabain 0.013 | HEK counter2 inactive
C=CCn1c(SCC(=O)c2ccc(F)cc2)nnc1-c1ccc2c(c1)OCO2	Cl transport mod -3.7 | KCC2 sec1 inactive | KCC2 bumet counter inactive | KCC2 sec2 inactive | HEK counter1 inactive | KCC2 ouabain 0.015 | HEK counter2 inactive
Cc1cc(C)cc(NC(=S)N=Nc2c(O)n(C)c3ccc(S(=O)(=O)N4CCOCC4)cc23)c1	Cl transport mod 6.7 | KCC2 sec1 inactive | KCC2 bumet counter 0.018 | KCC2 sec2 inconclusive | HEK counter1 0.025 | KCC2 ouabain 0.027 | HEK counter2 0.017
c1coc(CNc2c3c(nc4ncnn24)CCCC3)c1	Cl transport mod 5 | KCC2 sec1 inactive | KCC2 bumet counter inactive | KCC2 sec2 inactive | HEK counter1 inactive | KCC2 ouabain inactive | HEK counter2 inactive
O=c1[nH]c(=O)n(C2CCCO2)cc1Br (centres undefined)	Cl transport mod 3.9 | KCC2 sec1 inactive | KCC2 bumet counter inactive | KCC2 sec2 inactive | HEK counter1 inactive | KCC2 ouabain inactive | HEK counter2 inactive
CC1CCc2c(sc(NC(=O)c3c([N+](=O)[O-])cnn3C)c2C(N)=O)C1 (centres undefined)	none (no result: Cl transport mod)
Cc1ccc2c(c1)C(c1ccc(O)cc1)(c1ccc(O)cc1)C(=O)N2C	Cl transport mod 3.7 | KCC2 sec1 inactive | KCC2 bumet counter inactive | KCC2 sec2 inactive | HEK counter1 inactive | KCC2 ouabain inactive | HEK counter2 inconclusive
Cc1ccc(-n2cccc2/C=N/n2cnnc2)cc1Cl	none (no result: Cl transport mod) | KCC2 sec1 inactive | KCC2 bumet counter inactive | KCC2 sec2 inactive | HEK counter1 inactive | KCC2 ouabain inactive | HEK counter2 inactive
Fc1ccccc1-n1cc(-c2ccccc2)[nH]c1=S	Cl transport mod 70 | KCC2 sec1 0.019 | KCC2 bumet counter 0.12 | KCC2 sec2 inconclusive | HEK counter1 0.046 | KCC2 ouabain 0.08 | HEK counter2 0.02
Cc1noc(C)c1C(=O)OCC(=O)Nc1ncc(Cl)c(C)c1Cl	none (no result: Calb FLC, PHOSPHO1 block, Cl transport mod)
CCN(CC)c1c([N+](=O)[O-])c(=O)n(CC)c2ccccc12	Cl transport mod -4.55 | KCC2 sec1 inactive | KCC2 bumet counter 0.00308 | KCC2 sec2 inactive | HEK counter1 0.00451 | KCC2 ouabain 0.0166 | HEK counter2 0.00756
CCOC(=O)N1CCN(C(=O)c2ccc3c(=O)n(-c4ccccc4F)c(=S)[nH]c3c2)CC1	none
COc1ccc(C(=O)NNC(=O)C(=O)Nc2ccc(C)c(Cl)c2)cc1	Cl transport mod 47.5 | KCC2 sec1 0.0104 | KCC2 bumet counter 0.0672 | KCC2 sec2 0.0536 | HEK counter1 0.0572 | KCC2 ouabain 0.0601 | HEK counter2 0.0513

Compound activity: PubChem, several laboratories
